According to PubChem BioAssay (EPA / NIEHS):
Several values for one entry are separate records, joined by “and”; a condition that tells them apart may be missing. Equal entries are not always repeated. Some compounds were tested as several samples or in several runs, with calls that do not always agree. Activity calls are given as the source filed them. How the source made its calls: active means hit-call score of the fitted dose curve at least 0.9, where 1 is the maximum; inactive means score below 0.9.

Legend:
[1] = APR_HepG2_P-H2AX_72hr: Apredica 72-hour HepG2 Assay for H2AX Phosphorylation (AID 2282916); settings: imaging, actives raise or lower the signal;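 further: phospho-histone H2A.x immunostain intensity per cell marking DNA damage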
In short: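 Readout: phospho-H2A.x immunofluorescence (FITC secondary) plus Hoechst nuclear stain, high-content imaging at 20x, six fields/well. HepG2, 72 hr compound exposure, 0.39–200 uM, final DMSO 0.5% v/v. Gain or loss fitted relative to DMSO baseline.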

[2] = APR_HepG2_MitoMembPot_72hr: Apredica 72-hour HepG2 Assay for Mitochondrial Membrane Potential (AID 2282917); settings: imaging, actives raise or lower the signal
In short: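 HepG2 cells dosed 72 hr with compound at 0.39–200 uM in duplicate, 0.5% v/v DMSO final. Mitochondria stained with 250 nM MitoTracker Red CMXRos for 30 min before formaldehyde fixation, imaged by high-content fluorescence; bidirectional fit versus DMSO.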

[3] = APR_HepG2_MitoticArrest_72hr: Apredica 72-hour HepG2 Assay for Mitotic Arrest (AID 2282918); settings: high-content imaging, actives raise or lower the signal
In short: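 High-content imaging of fixed human HepG2 cells after 72 h compound exposure (0.39–200 uM, duplicates, 0.5% DMSO); mitotic arrest scored from phospho-histone H3 and nuclear Hoechst staining relative to DMSO.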

[4] = APR_HepG2_MicrotubuleCSK_72hr: Apredica 72-hour HepG2 Assay for Microtubule CSK Stabilty (AID 2282919); settings: HepG2 microtubule cytoskeleton, high-content imaging, actives raise or lower the signal
In short: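 HepG2, 72 hr cmpd exposure, 0.39–200 uM (10 pts, duplicate), 0.5% DMSO. 3.7% formaldehyde fix, 0.5% Triton perm, anti-alpha-tubulin/Cy5 plus Hoechst. HCS fluorescence intensity; bidirectional fit vs DMSO baseline; taxol as positive control.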

[5] = APR_HepG2_P-H2AX_24hr: Apredica 24-hour HepG2 Assay for H2AX Phosphorylation (AID 2282920); settings: high-content imaging, actives raise or lower the signal
In short: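 High-content imaging of phospho-histone H2A.x immunofluorescence, nuclei counterstained with Hoechst 33342, in fixed HepG2 cells. Compounds ran 0.39–200 uM in duplicate for 24 h, final DMSO 0.5%. Signal change fitted both directions against DMSO.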

[6] = APR_HepG2_StressKinase_72hr: Apredica 72-hour HepG2 Assay for Stress Kinase (AID 2282921); settings: HepG2 stress kinase (phospho-c-Jun) imaging, actives raise or lower the signal
In short: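 Phospho-c-Jun immunofluorescence measured by high-content imaging at 20x, six fields per well; bidirectional curve fitting against DMSO as baseline. Dosing: 0.39–200 uM, 72 h, 0.5% DMSO final.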

[7] = APR_HepG2_StressKinase_24hr: Apredica 24-hour HepG2 Assay for Stress Kinase (AID 2282922); settings: HepG2 stress kinase (phospho-c-Jun) imaging, actives raise or lower the signal
In short: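 Read-out: phospho-c-Jun immunofluorescence (Cy3 secondary) quantified by high-content imaging at 20x, nuclei defined by Hoechst 33342. Human HepG2 liver cells dosed 24 hr, 0.39–200 uM, DMSO 0.5% v/v; gain or loss of signal fitted relative to DMSO.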

[8] = APR_HepG2_MitoMass_72hr: Apredica 72-hour HepG2 Assay for Mitochondrial Mass (AID 2282924); settings: high-content imaging, actives raise or lower the signal;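 further: MitoTracker Red CMXRos stain intensity per cell imaged as mitochondrial mass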
In short: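 Read-out: MitoTracker Red fluorescence intensity from automated imaging (20x, six fields per well) in human HepG2 liver cells. Dosing ran 72 hr, 0.39–200 uM, 0.5% DMSO; bidirectional curve fitting versus DMSO baseline.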

[9] = APR_HepG2_NuclearSize_72hr: Apredica 72-hour HepG2 Assay for Nuclear Size (AID 2282925); settings: high-content imaging, actives raise or lower the signal
In short: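 Read-out: nuclear diameter from Hoechst 33342 images (ArrayScan, 20x, six fields/well), via cell-cycle image analysis. HepG2 were dosed 0.39–200 uM for 72 hr in 0.5% DMSO. Bidirectional fit relative to DMSO.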

[10] = molecular target: CCAAT/enhancer-binding protein beta (Homo sapiens) (UniProt P17676); assay: ATG_C_EBP_CIS: Attagene CIS-FACTORIAL HepG2 Assay for human CCAAT/Enhancer Binding Protein (C/EBP) beta (AID 2282927); settings: HepG2 Attagene cis-factorial transcription factor reporter; actives raise or lower the signal
In short: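 HepG2, transient MRTU transfection, 24 h treatment. RT-PCR plus CE fluorescence; DMSO negative control, bidirectional fit.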

[11] = ATG_CMV_CIS: Attagene CIS-FACTORIAL HepG2 Assay for human CMV (Internal Marker) (AID 2282928); settings: HepG2 CMV promoter reporter, transcription factor profiling; actives raise or lower the signal;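 further: endpoint acts as a background internal control marker rather than a target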
In short: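 Readout: fluorescent reporter cDNA fragments separated by capillary electrophoresis after RT-PCR and HpaI cut. Cells: HepG2 carrying transfected cis-promoter reporter constructs, dosed 24 h. Endpoint serves as background internal-marker control, fit bidirectionally versus DMSO.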

[12] = ATG_DR4_LXR_CIS: Attagene CIS-FACTORIAL HepG2 Assay for human Liver X Receptor (LXR), DR4 submotif (AID 2282929); settings: HepG2 Attagene DR4 cis-reporter, mRNA transcription; actives raise or lower the signal
In short: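 HepG2 cells transiently transfected with cis-promoter-driven multiplexed reporter units (DR4 element) were dosed for 24 h. Reporter mRNA was quantified by RT-PCR, fluorescent primer extension, HpaI digestion and capillary electrophoresis; bidirectional fitting versus DMSO baseline.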

[13] = molecular target: Aryl hydrocarbon receptor (Homo sapiens) (UniProt P35869); assay: ATG_Ahr_CIS: Attagene CIS-FACTORIAL HepG2 Assay for human Aryl Hydrocarbon Receptor (Ahr) (AID 2282930); settings: HepG2 AhR cis-factorial reporter transcription; actives raise or lower the signal
In short: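 Endogenous factor activity is tracked through cis-promoter reporter units transfected into HepG2 cells. Transcript levels at 24 h are read by fluorescent RT-PCR and capillary electrophoresis, with activity in either direction scored relative to DMSO.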

[14] = ATG_AP_1_CIS: Attagene CIS-FACTORIAL HepG2 Assay for human Activator Protein 1 (AP-1) (AID 2282931); settings: HepG2 Attagene cis-factorial AP-1 reporter mRNA; actives raise or lower the signal
In short: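 HepG2 cells transiently transfected with cis-element-driven multiplex reporter units; 24 h compound exposure. Reporter mRNA quantified by RT-PCR, FAM-labelled fragments resolved by capillary electrophoresis; bidirectional fit versus DMSO baseline.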

[15] = ATG_AP_2_CIS: Attagene CIS-FACTORIAL HepG2 Assay for human Activator Protein 2 (AP-2) (AID 2282932); settings: HepG2 AP-2 cis-reporter, Attagene transcription factor profiling; actives raise or lower the signal
In short: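 Read-out: fluorescent reporter mRNA via RT-PCR and capillary electrophoresis, 24 h post-dose in transiently transfected HepG2. Endogenous factors drive cis-promoter reporters; gain or loss of signal fitted bidirectionally against DMSO.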

[16] = ATG_BRE_CIS: Attagene CIS-FACTORIAL HepG2 Assay for human Bone Morphogenetic Protein (BMP) Response Element (BRE) (AID 2282933); settings: HepG2 BMP response element reporter, Attagene transcription factor profiling; actives raise or lower the signal
In short: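 HepG2 cells transiently transfected with multiplexed cis-element reporter units were dosed with chemical for 24 h. Reporter mRNA was measured by RT-PCR with fluorescent labelling, HpaI digestion and capillary electrophoresis; bidirectional fitting relative to DMSO.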

[17] = molecular target: Retinoic acid receptor alpha (Homo sapiens) (UniProt P10276); assay: ATG_DR5_RAR_CIS: Attagene CIS-FACTORIAL HepG2 Assay for human Retinoic Acid Receptor Alpha (RARE), DR5 submotif (AID 2282934); settings: HepG2 Attagene cis-factorial RARE DR5 reporter, mRNA; actives raise or lower the signal;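 on AC50: reporter responds to endogenous RAR alpha beta and gamma in HepG2 not RARA alone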
In short: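 After 24 h of chemical exposure, transiently transfected HepG2 cells were lysed for total RNA; the DR5-regulated reporter transcript was quantified via RT-PCR and capillary electrophoresis, with activity fitted bidirectionally against DMSO.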

[18] = molecular target: Transcription factor E2F1 (Homo sapiens) (UniProt Q01094); assay: ATG_E2F_CIS: Attagene CIS-FACTORIAL HepG2 Assay for human E2F Transcription Factor 1 (AID 2282935); settings: HepG2 Attagene cis-reporter, E2F reporter RNA transcripts; actives raise or lower the signal
In short: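 Transient MRTU transfection of HepG2; 24 h compound exposure; RNA → oligo(dT) RT → PCR → FAM label → HpaI cut → CE fluorescence. Gain/loss of signal fit against DMSO.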

[19] = APR_HepG2_p53Act_72hr: Apredica 72-hour HepG2 Assay for p53 Activation (AID 2282923); settings: high-content imaging, actives raise or lower the signal;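 further: average cellular p53 protein immunofluorescence intensity in HepG2 cells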
In short: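 Readout: p53 immunofluorescence quantified by automated high-content imaging at 20x, six fields per well, nuclei located via Hoechst. Dosing ran 72 hr over ten concentrations from 0.39 to 200 uM; bidirectional curve fitting against DMSO baseline.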

[20] = ATG_CRE_CIS: Attagene CIS-FACTORIAL HepG2 Assay for human cAMP Responsive Element (CRE) binding protein 3 (AID 2282926); settings: HepG2 CRE cis-reporter, Attagene multiplexed mRNA; actives raise or lower the signal
In short: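 Endogenous transcription factor activity read via CRE-regulated reporter transcripts in transfected HepG2 cells. After 24 h exposure, RNA was reverse-transcribed, amplified, fluorescently labelled and sized by capillary electrophoresis; gain or loss fitted against DMSO.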

Measured: AC50

Transcription factor E2F1 (Homo sapiens), sequence (Q01094 whole entry, looked up): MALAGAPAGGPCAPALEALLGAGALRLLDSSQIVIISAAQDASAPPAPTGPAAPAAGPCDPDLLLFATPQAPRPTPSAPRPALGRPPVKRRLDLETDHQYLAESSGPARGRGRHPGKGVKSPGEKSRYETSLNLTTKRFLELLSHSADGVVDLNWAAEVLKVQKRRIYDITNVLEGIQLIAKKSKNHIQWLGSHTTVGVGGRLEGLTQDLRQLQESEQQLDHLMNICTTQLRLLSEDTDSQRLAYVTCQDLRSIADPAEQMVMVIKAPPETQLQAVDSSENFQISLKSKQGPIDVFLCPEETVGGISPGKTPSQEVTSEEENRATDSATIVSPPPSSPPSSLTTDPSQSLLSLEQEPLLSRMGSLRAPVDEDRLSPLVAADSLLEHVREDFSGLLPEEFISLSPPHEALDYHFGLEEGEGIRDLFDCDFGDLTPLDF
Aryl hydrocarbon receptor (Homo sapiens), sequence (P35869 whole entry, looked up): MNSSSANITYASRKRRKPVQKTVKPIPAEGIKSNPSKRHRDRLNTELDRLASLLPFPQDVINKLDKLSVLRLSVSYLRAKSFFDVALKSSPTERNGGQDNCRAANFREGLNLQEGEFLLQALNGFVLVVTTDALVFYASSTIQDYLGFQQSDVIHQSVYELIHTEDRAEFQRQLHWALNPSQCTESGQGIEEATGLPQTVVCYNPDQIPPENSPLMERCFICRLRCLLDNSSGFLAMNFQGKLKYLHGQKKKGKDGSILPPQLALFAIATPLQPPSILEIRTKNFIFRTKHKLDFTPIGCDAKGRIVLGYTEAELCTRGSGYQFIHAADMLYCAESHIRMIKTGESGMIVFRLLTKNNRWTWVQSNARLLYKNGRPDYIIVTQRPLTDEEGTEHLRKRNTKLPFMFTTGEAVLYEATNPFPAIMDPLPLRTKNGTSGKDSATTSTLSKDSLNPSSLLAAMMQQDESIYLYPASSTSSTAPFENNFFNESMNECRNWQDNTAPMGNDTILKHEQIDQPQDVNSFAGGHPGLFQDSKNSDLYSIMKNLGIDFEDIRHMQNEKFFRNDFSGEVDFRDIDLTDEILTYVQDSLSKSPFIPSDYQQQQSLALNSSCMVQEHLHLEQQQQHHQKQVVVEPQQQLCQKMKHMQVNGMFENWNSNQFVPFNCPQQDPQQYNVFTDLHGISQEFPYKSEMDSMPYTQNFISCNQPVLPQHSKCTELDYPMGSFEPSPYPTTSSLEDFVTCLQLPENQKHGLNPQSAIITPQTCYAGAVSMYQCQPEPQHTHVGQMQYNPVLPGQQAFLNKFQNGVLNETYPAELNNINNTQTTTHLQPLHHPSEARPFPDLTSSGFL
CCAAT/enhancer-binding protein beta (Homo sapiens), sequence (P17676 whole entry, looked up): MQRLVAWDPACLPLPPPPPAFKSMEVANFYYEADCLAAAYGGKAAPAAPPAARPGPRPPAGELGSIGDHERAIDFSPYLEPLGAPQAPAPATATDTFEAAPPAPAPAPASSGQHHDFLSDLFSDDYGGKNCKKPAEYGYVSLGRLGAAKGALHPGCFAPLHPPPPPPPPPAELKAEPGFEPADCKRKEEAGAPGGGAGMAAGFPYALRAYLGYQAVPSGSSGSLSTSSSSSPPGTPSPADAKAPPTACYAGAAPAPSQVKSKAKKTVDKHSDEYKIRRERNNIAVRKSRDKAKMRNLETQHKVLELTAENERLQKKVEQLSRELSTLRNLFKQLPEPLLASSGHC
Retinoic acid receptor alpha (Homo sapiens), sequence (P10276 whole entry, looked up): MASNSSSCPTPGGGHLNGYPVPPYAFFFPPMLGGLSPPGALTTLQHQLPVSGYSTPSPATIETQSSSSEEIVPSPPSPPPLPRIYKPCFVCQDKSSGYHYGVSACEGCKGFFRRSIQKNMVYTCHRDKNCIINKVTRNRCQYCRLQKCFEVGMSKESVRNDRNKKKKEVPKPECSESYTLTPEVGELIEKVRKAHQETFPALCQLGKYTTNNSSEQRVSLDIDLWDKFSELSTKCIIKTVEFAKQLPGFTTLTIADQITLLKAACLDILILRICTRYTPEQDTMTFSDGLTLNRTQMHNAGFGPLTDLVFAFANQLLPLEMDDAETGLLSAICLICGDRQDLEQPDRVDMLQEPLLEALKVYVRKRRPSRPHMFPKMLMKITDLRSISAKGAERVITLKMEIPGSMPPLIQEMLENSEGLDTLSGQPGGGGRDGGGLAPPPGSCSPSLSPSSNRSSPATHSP

O=NN(c1ccccc1)c1ccccc1
inactive: [1] | [3] | [4] | [5] | [6] | [7] | [8] | [9] | [10] | [11] | [12] | [13] | [15] | [16] | [17] | [18]
active: [2] 0.0668 µM | [14] 118 µM

CC(C)C(=O)OCC(C)(C)C(OC(=O)C(C)C)C(C)C (stereo not drawn)
active: [13] 69 µM
inactive: [1] | [2] | [3] | [4] | [5] | [6] | [7] | [8] | [9] | [10] | [11] | [12] | [14] | [15] | [16] | [17] | [18]

NS(=O)(=O)C(F)(F)C(F)(F)C(F)(F)C(F)(F)C(F)(F)C(F)(F)C(F)(F)C(F)(F)F
active: [1] 99.3 µM | [2] 102 µM | [3] 77.9 µM | [19] 61.7 µM | [10] 36.3 µM and 24.3 µM | [11] 40.4 µM and 227 µM and 21.6 µM | [12] 33.4 µM and 105 µM | [14] 29.9 µM and 262 µM and 17 µM | [16] 45.4 µM and 248 µM and 15.5 µM
inactive: [4] | [6] | [7] | [8] | [9] | [10] | [12] | [13] | [15] | [18]

Cc1cc(-c2ccc(N)c(C)c2)ccc1N
active: [11] 60.2 µM
inactive: [1] | [2] | [3] | [4] | [5] | [6] | [7] | [8] | [9] | [20] | [10] | [11] | [12] | [14] | [15] | [16] | [18]

O=S(=O)(O)C(F)(F)C(F)(F)C(F)(F)C(F)(F)C(F)(F)C(F)(F)F
inactive: [1] | [2] | [3] | [4] | [5] | [6] | [7] | [19] | [8] | [9] | [20] | [10] | [11] | [12] | [13] | [14] | [15] | [16] | [18]
active: [14] 117 µM

CCSC(=O)N(CC)C1CCCCC1
inactive: [1] | [2] | [3] | [4] | [5] | [6] | [7] | [8] | [9] | [10] | [11] | [12] | [13] | [14] | [15] | [16] | [18]

C[C@]12CCC(=O)C=C1CC[C@@H]1[C@@H]2CC[C@]2(C)C(=O)CC[C@@H]12
active: [12] 161 µM and 167 µM | [13] 49.8 µM | [15] 45.1 µM
inactive: [1] | [2] | [3] | [4] | [5] | [6] | [7] | [8] | [9] | [20] | [10] | [11] | [12] | [13] | [14] | [15] | [16] | [18]

CCC(C)c1cc([N+](=O)[O-])cc([N+](=O)[O-])c1O (stereo not drawn)
inactive: [3] | [4] | [6] | [7] | [19] | [9] | [12] | [13] | [15] | [18]
active: [1] 69.7 µM | [2] 111 µM | [8] 72.3 µM | [20] 14 µM | [10] 12.5 µM | [11] 19.6 µM | [14] 10.6 µM | [16] 11.8 µM | [17] 13.2 µM

COS(=O)(=O)OC
inactive: [1] | [2] | [3] | [4] | [5] | [6] | [7] | [8] | [9] | [10] | [11] | [12] | [13] | [14] | [15] | [16] | [18]

COc1ccc(O)c(C(C)(C)C)c1
inactive: [1] | [2] | [3] | [4] | [5] | [6] | [7] | [8] | [9] | [12] | [13] | [15] | [16] | [17] | [18]
active: [10] 100 µM | [11] 83.1 µM | [14] 55.5 µM

C=CC(N)=O
inactive: [1] | [2] | [3] | [4] | [5] | [6] | [7] | [8] | [9] | [20] | [10] | [11] | [13] | [14] | [15] | [16] | [18]
active: [12] 47.6 µM
